In PubChem BioAssay (NCI):
The panel holds about 79,000 compounds, 15% with a hit somewhere; the sample as a whole holds those more often. Active and inactive are the calls of the source. Rule as the data show it: active = growth inhibition above about 70%; inactive = the rest.

Columns and labels:
[1] = NCI Yeast Anticancer Drug Screen. Data for the rad50 strain (AID 155);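 also: 0% = growth of vehicle-only cultures of the same strain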; details: S. cerevisiae rad50 strain growth inhibition, hits give high values
Method in brief: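 Vehicle-treated cultures provide the reference for the growth inhibition reported for compound-exposed, repair-deficient yeast.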

[2] = NCI Yeast Anticancer Drug Screen. Data for the mec2-1 strain (AID 157); details: S. cerevisiae mec2-1 strain, hits give high values
Method in brief: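 Readout is yeast growth inhibition, normalised to vehicle-treated controls, in the mec2-1 strain exposed to compound.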

[3] = NCI Yeast Anticancer Drug Screen. Data for the sgs1 mgt1 strain (AID 161);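 also: 0% = growth of cultures given vehicle only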; details: S. cerevisiae sgs1 mgt1 strain, hits give high values
Method in brief: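 Yeast cells carrying a defined DNA-repair defect were exposed to test compounds. Growth inhibition was measured relative to vehicle-treated controls.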

[4] = NCI Yeast Anticancer Drug Screen. Data for the cln2 rad14 strain (AID 165);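 also: 0% = growth equal to vehicle treated cultures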; details: S. cerevisiae cln2 rad14 strain, hits give high values
Method in brief: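 Relative to vehicle controls, growth inhibition of compound-treated cln2 rad14 yeast was recorded.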

[5] = NCI Yeast Anticancer Drug Screen. Data for the bub3 strain (AID 167); details: S. cerevisiae bub3 mutant strain, hits give high values
Method in brief: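 Mutant yeast screening strain plus compound; vehicle-treated cultures serve as the 0% inhibition reference.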

[6] = NCI Yeast Anticancer Drug Screen. Data for the mlh1 rad18 strain (AID 175); details: S. cerevisiae mlh1 rad18 strain growth inhibition, hits give high values
Method in brief: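 Test agents were incubated with a yeast strain of defined genotype (DNA damage repair defect). Inhibition of growth was derived by comparison with vehicle-exposed cultures.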

[7] = at 5.0 µM (retest, dose inferred, filed as 0.5)
[8] = at 50.0 µM (retest, dose inferred, filed as 5.0)

Measured: growth inhibition

O=C1c2cccc3cc([N+](=O)[O-])cc(c23)C(=O)N1O
inactive: [1]; [7] 34% | [1]; [8] 56% | [2]; [7] 15% | [2]; [8] 32% | [3]; [7] 13% | [3]; [8] 37% | [4]; [7] 20% | [4]; [8] 35% | [4]; at 50.0 µM 32.4% | [5]; [7] 18% | [5]; [8] 64% | [6]; [7] 31%
active: [1]; at 50.0 µM 82.7% | [2]; at 50.0 µM 91.3% | [3]; at 50.0 µM 81.2% | [5]; at 50.0 µM 70.5% | [6]; [8] 71% | [6]; at 50.0 µM 80.7%

CCCCCOCC(=O)OC
inactive: [1]; [7] -1% | [1]; [8] 13% | [1]; at 50.0 µM -1.9% | [2]; [7] 0% | [2]; [8] 5% | [2]; at 50.0 µM -11.6% | [3]; [7] -1% | [3]; [8] 5% | [3]; at 50.0 µM -16.2% | [4]; [7] 2% | [4]; [8] 0% | [4]; at 50.0 µM 44.2% | [5]; [7] 0% | [5]; [8] 7% | [5]; at 50.0 µM -1.3% | [6]; [7] 2% | [6]; [8] 7% | [6]; at 50.0 µM -15.1%

CCC1C(c2ccccc2O)c2cc3c(cc2OC1N1CCOCC1)OCO3 (configuration not stated)
inactive: [1]; [7] -18% | [2]; [7] -32% | [3]; [7] -42% | [4]; [7] 9% | [5]; [7] -50% | [6]; [7] -13%
active: [1]; [8] 98% | [1]; at 50.0 µM 85.9% | [2]; [8] 99% | [2]; at 50.0 µM 88.3% | [3]; [8] 98% | [3]; at 50.0 µM 88.2% | [4]; [8] 99% | [4]; at 50.0 µM 88.9% | [5]; [8] 99% | [5]; at 50.0 µM 88.8% | [6]; [8] 98% | [6]; at 50.0 µM 91.2%

CCC(O)C(O)(c1ccccc1)c1nc2ccccc2s1 (configuration not stated)
inactive: [1]; [7] -9% | [1]; [8] 15% | [1]; at 50.0 µM 6.75% | [2]; [7] 5% | [2]; [8] 11% | [2]; at 50.0 µM 5.9% | [3]; [7] -7% | [3]; [8] 23% | [3]; at 50.0 µM 14% | [4]; [7] 7% | [4]; [8] 9% | [4]; at 50.0 µM 2.2% | [5]; [7] -7% | [5]; [8] -12% | [5]; at 50.0 µM -2.65% | [6]; [7] 0% | [6]; [8] 15% | [6]; at 50.0 µM 15.1%

CCCCCCCCCCCCCCSC(=N)N
inactive: [1]; at 50.0 µM 66.3% | [2]; [7] 65% | [3]; at 50.0 µM 45.5% | [4]; [7] 41% | [4]; at 50.0 µM 54.5%
active: [1]; [7] 99% | [1]; [8] 95% | [2]; [8] 97% | [2]; at 50.0 µM 98.5% | [3]; [7] 100% | [3]; [8] 95% | [4]; [8] 95% | [5]; [7] 100% | [5]; [8] 96% | [5]; at 50.0 µM 98.7% | [6]; [7] 95% | [6]; [8] 96% | [6]; at 50.0 µM 97.7%

C=CCCCCO/N=C/c1c2c(O)c3c(O)c(C)c4c(c3c1O)C(=O)C(C)(O/C=C/C(OC)C(C)C(OC(C)=O)C(C)C(O)C(C)C(O)C(C)/C=C/C=C(\C)C(=O)N2)O4 (configuration not stated)
active: [1]; [8] 89% | [1]; at 50.0 µM 86.4% | [2]; [8] 91% | [2]; at 50.0 µM 91.8% | [3]; [8] 87% | [4]; [8] 91% | [4]; at 50.0 µM 88.3% | [5]; [8] 93% | [5]; at 50.0 µM 79.9% | [6]; [8] 89% | [6]; at 50.0 µM 85.3%
inactive: [1]; [7] 44% | [2]; [7] 44% | [3]; [7] 33% | [3]; at 50.0 µM 66.8% | [4]; [7] 67% | [5]; [7] 49% | [6]; [7] 34%

O=C(/C=C/c1ccc2c(c1)OCO2)c1ccc(O)cc1
inactive: [1]; [7] -27% | [1]; [8] -21% | [1]; at 50.0 µM 61% | [2]; [7] -13% | [2]; [8] 21% | [2]; at 50.0 µM 44% | [3]; [7] -27% | [3]; [8] -31% | [3]; at 50.0 µM 40.8% | [4]; [7] -7% | [4]; [8] -11% | [4]; at 50.0 µM 65.2% | [5]; [7] -32% | [5]; [8] 5% | [5]; at 50.0 µM 61.5% | [6]; [7] -33% | [6]; [8] -17% | [6]; at 50.0 µM 14.6%

ClC(Cl)=C1C(=C(Cl)Cl)C(Cl)(Cl)C1(Cl)Cl
active: [1]; [8] 98% | [1]; at 50.0 µM 88.2% | [2]; [8] 99% | [2]; at 50.0 µM 92.6% | [3]; [7] 70% | [3]; [8] 99% | [3]; at 50.0 µM 92% | [4]; [8] 97% | [4]; at 50.0 µM 92.7% | [5]; [8] 98% | [5]; at 50.0 µM 91.2% | [6]; [7] 74% | [6]; [8] 98% | [6]; at 50.0 µM 88.2%
inactive: [1]; [7] 51% | [2]; [7] 14% | [4]; [7] 55% | [5]; [7] 56%

Cc1ccc(CN2CC(=O)N3Cc4ccccc4CN3C(=O)C2)cc1
inactive: [1]; [7] -1% | [1]; [8] -3% | [1]; at 50.0 µM -3.95% | [2]; [7] -6% | [2]; [8] -15% | [2]; at 50.0 µM 6.6% | [3]; [7] 4% | [3]; [8] 4% | [3]; at 50.0 µM 10.4% | [4]; [7] 0% | [4]; [8] -3% | [4]; at 50.0 µM -8.8% | [5]; [7] 5% | [5]; [8] 30% | [6]; [7] -5% | [6]; [8] -2% | [6]; at 50.0 µM -20.2%
active: [5]; at 50.0 µM 83.4%
